Laboratory results taken from the supplement of paper PMC9262897, “Low-cost anti-mycobacterial drug discovery using engineered E. coli” (Nature Communications, 2022).
Counter-ions that a name gives are not always drawn. ± gives the standard deviation of the averaged measurements.

Legend:
Test in all cases: growth (OD600 after 10 h); higher = more growth (less inhibition)
[1] = tested on: E. coli TESEC Alr+ wild-type control; details: compound 0.1 mM; raw OD600 reference: median of DMSO wells 0.241, cell-free background 0.041
Procedure: (§1)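 TESEC Mtb Alr E. coli, or the Alr+ wild-type control, in 384-well plates with Prestwick library compounds at 0.1 mM and 1% DMSO, across arabinose induction levels of 1E3 to 1E7 nM. Growth is read as OD600 after 10 h at 37 °C in triplicate biological replicates.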

[2] = tested on: E. coli TESEC Mtb Alr; details: compound 0.1 mM
Procedure: as §1

[3] = tested on: E. coli TESEC Mtb Asd; details: compound 0.1 mM
Procedure: (§2)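 TESEC E. coli strains in which the native enzyme is deleted and replaced by arabinose-inducible Mtb Asd, DapB, CysH or TrpD, each grown in its selective medium. Strains were screened against the Prestwick library at 0.1 mM and 1% DMSO in 384-well format at low and high arabinose induction. Growth is read as OD600 after 10 h in triplicate.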

[4] = tested on: E. coli TESEC Mtb DapB; details: compound 0.1 mM
Procedure: as §2

[5] = tested on: E. coli TESEC Alr+ wild-type control; details: compound 0.1 mM; raw OD600 reference: median of DMSO wells 0.49, cell-free background 0.052
Procedure: (§3)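 TESEC Mtb Alr E. coli (ΔaraC ΔtolC ΔentC Δalr ΔdadX, arabinose-inducible Mtb Alr) or the Alr+ wild-type control strain, grown in defined M9-fructose medium without D-alanine in 96-well plates with Prestwick library compounds at 0.1 mM and 1% DMSO. Low Alr induction is 0.1 µM arabinose and high induction is 10 mM arabinose.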

[6] = tested on: E. coli TESEC Mtb Alr; details: compound 0.1 mM; remark: listed apart in the source
Procedure: as §3

[7] = arabinose 1000 nM, raw OD600 reference: median of DMSO wells 0.294, cell-free background 0.041
[8] = arabinose 10000 nM, raw OD600 reference: median of DMSO wells 0.264, cell-free background 0.041
[9] = arabinose 100000 nM, raw OD600 reference: median of DMSO wells 0.201, cell-free background 0.041
[10] = arabinose 1000000 nM, raw OD600 reference: median of DMSO wells 0.193, cell-free background 0.041
[11] = arabinose 10000000 nM, raw OD600 reference: median of DMSO wells 0.146, cell-free background 0.041
[12] = arabinose induction (level): High, raw OD600 reference: median of DMSO wells 0.331, cell-free background 0.041
[13] = arabinose induction (level): Low, raw OD600 reference: median of DMSO wells 0.417, cell-free background 0.041
[14] = arabinose induction (level): High, raw OD600 reference: median of DMSO wells […], cell-free background 0.041
[15] = arabinose induction (level): Low, raw OD600 reference: median of DMSO wells 0.227, cell-free background 0.041
[16] = arabinose 100 nM, raw OD600 reference: median of DMSO wells 0.413, cell-free background 0.052
[17] = arabinose 10000000 nM, raw OD600 reference: median of DMSO wells […], cell-free background 0.052

## O=C(c1ccc(OCCN2CCCCC2)cc1)c1c(-c2ccc(O)cc2)sc2cc(O)ccc12 [Raloxifene hydrochloride]
[1]
  growth: 0.0456 ± 0.0048
[2]; [7]
  growth: 0.0454 ± 0.0038
[2]; [8]
  growth: 0.0428 ± 0.0024
[2]; [9]
  growth: 0.048 ± 0.0037
[2]; [10]
  growth: 0.0438 ± 0.002
[2]; [11]
  growth: 0.0448 ± 0.003
[3]; [12]
  growth: 0.062 ± 0.0013
[3]; [13]
  growth: 0.0566 ± 0.0034
[4]; [14]
  growth: 0.0658 ± 0.014
[4]; [15]
  growth: 0.0509 ± 0.0031
[5]
  growth: 0.04917 ± 0.00038
[6]; [16]
  growth: 0.41 ± 0.007
[6]; [17]
  growth: 0.0554 ± 0.0018

## Clc1ccc(COC(Cn2ccnc2)c2ccc(Cl)cc2Cl)c(Cl)c1 (stereo unspecified) [Miconazole]
[1]
  growth: 0.0977 ± 0.098
[2]; [7]
  growth: 0.201 ± 0.11
[2]; [8]
  growth: 0.03953 ± 0.00021
[2]; [9]
  growth: 0.0741 ± 0.0079
[2]; [10]
  growth: 0.03923 ± 0.00025
[2]; [11]
  growth: 0.141 ± 0.061
[3]; [12]
  growth: 0.0471 ± 0.00055
[3]; [13]
  growth: 0.0481 ± 0.0013
[4]; [14]
  growth: 0.0949 ± 0.0049
[4]; [15]
  growth: 0.134 ± 0.1
[5]
  growth: 0.137 ± 0.03
[6]; [16]
  growth: 0.051 ± 0.0039
[6]; [17]
  growth: 0.083 ± 0.0044

## CCN1CCC[C@H]1CNC(=O)c1c(OC)ccc(Br)c1OC [Remoxipride Hydrochloride]
[1]
  growth: 0.256 ± 0.007
[2]; [7]
  growth: 0.304 ± 0.016
[2]; [8]
  growth: 0.259 ± 0.004
[2]; [9]
  growth: 0.192 ± 0.0085
[2]; [10]
  growth: 0.184 ± 0.0027
[2]; [11]
  growth: 0.136 ± 0.0041
[3]; [12]
  growth: 0.288 ± 0.032
[3]; [13]
  growth: 0.445 ± 0.015
[4]; [14]
  growth: 0.195 ± 0.0092
[4]; [15]
  growth: 0.218 ± 0.039
[5]
  growth: 0.588 ± 0.039
[6]; [16]
  growth: 0.416 ± 0.017
[6]; [17]
  growth: 0.338 ± 0.039

## CC(C)CC(=O)N[C@H](C(=O)N[C@H](C(=O)N[C@@H](CC(C)C)[C@@H](O)CC(=O)N[C@@H](C)C(=O)N[C@@H](CC(C)C)[C@@H](O)CC(=O)O)C(C)C)C(C)C [Pepstatin A]
[1]
  growth: 0.226 ± 0.0077
[2]; [7]
  growth: 0.307 ± 0.0049
[2]; [8]
  growth: 0.271 ± 0.0051
[2]; [9]
  growth: 0.234 ± 0.043
[2]; [10]
  growth: 0.202 ± 0.02
[2]; [11]
  growth: 0.15 ± 0.0034
[3]; [12]
  growth: 0.419 ± 0.028
[3]; [13]
  growth: 0.427 ± 0.064
[4]; [14]
  growth: 0.172 ± 0.0073
[4]; [15]
  growth: 0.246 ± 0.046
[5]
  growth: 0.468 ± 0.053
[6]; [16]
  growth: 0.412 ± 0.005
[6]; [17]
  growth: 0.345 ± 0.036

## COc1ccccc1OCCNCC(O)COc1cccc2[nH]c3ccccc3c12 (stereo unspecified) [Carvedilol]
[1]
  growth: 0.0443 ± 0.0033
[2]; [7]
  growth: 0.0415 ± 0.00062
[2]; [8]
  growth: 0.046 ± 0.0023
[2]; [9]
  growth: 0.0419 ± 0.00047
[2]; [10]
  growth: 0.04137 ± 0.0004
[2]; [11]
  growth: 0.0456 ± 0.0015
[3]; [12]
  growth: 0.0533 ± 0.004
[3]; [13]
  growth: 0.0496 ± 0.0017
[4]; [14]
  growth: 0.0942 ± 0.026
[4]; [15]
  growth: 0.06 ± 0.004
[5]
  growth: 0.167 ± 0.11
[6]; [16]
  growth: 0.4106 ± 0.0016
[6]; [17]
  growth: 0.0825 ± 0.025

## C(=C\c1ccccc1)/CN1CCN(C(c2ccccc2)c2ccccc2)CC1 [Cinnarizine]
[1]
  growth: 0.202 ± 0.0048
[2]; [7]
  growth: 0.246 ± 0.015
[2]; [8]
  growth: 0.251 ± 0.014
[2]; [9]
  growth: 0.18 ± 0.011
[2]; [10]
  growth: 0.147 ± 0.0054
[2]; [11]
  growth: 0.149 ± 0.0039
[3]; [12]
  growth: 0.277 ± 0.079
[3]; [13]
  growth: 0.395 ± 0.02
[4]; [14]
  growth: 0.205 ± 0.011
[4]; [15]
  growth: 0.223 ± 0.019
[5]
  growth: 0.539 ± 0.055
[6]; [16]
  growth: 0.431 ± 0.0055
[6]; [17]
  growth: 0.375 ± 0.0072

## Cc1cc(=O)oc2cc(O)ccc12 [Hymecromone]
[1]
  growth: 0.227 ± 0.0065
[2]; [7]
  growth: 0.286 ± 0.024
[2]; [8]
  growth: 0.25 ± 0.0054
[2]; [9]
  growth: 0.177 ± 0.012
[2]; [10]
  growth: 0.182 ± 0.0058
[2]; [11]
  growth: 0.148 ± 0.0076
[3]; [12]
  growth: 0.317 ± 0.033
[3]; [13]
  growth: 0.411 ± 0.013
[4]; [14]
  growth: 0.198 ± 0.0059
[4]; [15]
  growth: 0.208 ± 0.032
[5]
  growth: 0.631 ± 0.01
[6]; [16]
  growth: 0.406 ± 0.017
[6]; [17]
  growth: 0.355 ± 0.0061
